D2 PAM-1 = positively modulates the human D2 dopamine receptor allosterically; HEK293 T-REx D2, calcium flux, EC20 dopamine potentiation; potentiation, % at 10 µM; 340,000 compounds, 0.34% hits; AID 485347;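 active = potentiation over 3 SD above the plate norm, cut at about 30% in these data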
Target sequence (P14416 whole entry, looked up): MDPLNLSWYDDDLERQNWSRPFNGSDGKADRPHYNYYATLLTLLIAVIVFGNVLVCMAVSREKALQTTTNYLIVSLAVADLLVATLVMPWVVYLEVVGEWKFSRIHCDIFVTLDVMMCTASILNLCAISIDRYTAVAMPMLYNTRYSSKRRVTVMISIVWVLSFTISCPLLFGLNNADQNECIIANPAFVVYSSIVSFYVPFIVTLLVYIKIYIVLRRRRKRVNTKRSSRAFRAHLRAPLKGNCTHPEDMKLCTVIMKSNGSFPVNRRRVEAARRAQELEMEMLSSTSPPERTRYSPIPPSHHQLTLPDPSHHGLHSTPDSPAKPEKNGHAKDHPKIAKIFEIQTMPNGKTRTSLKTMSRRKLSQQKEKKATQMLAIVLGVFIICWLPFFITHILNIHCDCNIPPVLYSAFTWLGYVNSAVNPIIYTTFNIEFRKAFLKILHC
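Using a no-wash calcium dye in inducible, force-coupled HEK293 Trex cells expressing D2, we tracked fluorescence each second for 180 s after compound, then for 180 s after EC20 dopamine to detect augmented signalling.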
D2 antag = antagonizes the human D2 dopamine receptor; inhibition, % at 10 µM; AID 485344; 340,000 compounds, 2% hits; P14416; HEK293 TREx D2 cells, calcium flux, dopamine EC80; in the data active = inhibition above about 30%; inactive = below that, where a call was filed
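In this primary screen, negative modulation is detected by tracking calcium flux after an EC80 dopamine challenge in inducible HEK293 T-REx D2 cells preexposed to test compound for 180 s.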
D2 ag-1 = D2 dopamine receptor (human) agonism | P14416 | 340,000 compounds, 0.53% hits | activation, % at 2 µM | AID 485358 | HEK293 T-REx D2 cells, calcium flux agonist mode;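 active = activation over 3 SD above normal in the single-dose calcium agonist read, cut at about 30% in these data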
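Tetracycline-induced HEK293 T-REx cells with force-coupled D2 receptor, plated overnight at 30 C, loaded with no-wash calcium dye. After a 10 s baseline, compound was pin-added and calcium flux read kinetically for 180 s; calcium rises flagged agonists.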
D2 PAM-2 = human D2 receptor positive allosteric modulation. P14416. DiscoveRx D2 beta-arrestin cells, luminescence, 90 min; 100% = 57 uM dopamine signal. potentiation, % (concentration not given with the values). 360,000 compounds, 0.23% hits; in the data active = potentiation above about 50%; inconclusive = mostly about 30% to 49%
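PathHunter D2 cells, attached overnight at 37 deg C, received compound in DMSO plus dopamine at EC20 (50 nM final) for 90 min at 37 deg C. Beta-arrestin recruitment was read as luminescence after 1 h with detection reagent at ambient temperature.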
D2 ag-2 = human D2 receptor agonism in beta-arrestin assay; P14416; DiscoveRx PathHunter D2 beta-arrestin, luminescence, 90 min; 100% = 57 uM dopamine signal; activation, % (concentration not given with the values); 360,000 compounds, 0.084% hits; in the data active = activation above about 40%; inconclusive = between about 15% and that limit
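DiscoveRx PathHunter D2 beta-arrestin cells (2,100/well) attached overnight, then compound-stimulated 90 min at 37 C in HBSS/10 mM HEPES/0.1% Tween-20 buffer; beta-galactosidase complementation read by luminescence after 1 h at ambient temperature. Dopamine 57 uM final (EC100) as control.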
Of the large screens only hits and unclear results are named; the others gave an inactive call. Compounds with a hit are over-represented: about 2.4% of the library has one in this group of screens.

CC(=O)Oc1ccc(N2C(=O)C3C4C=CC(CC4)C3C2=O)cc1[N+](=O)[O-] (configuration not stated)	D2 antag 62
Nc1cc(S(=O)(=O)N2CCCCC2)ccc1N1CCOCC1	D2 antag 32
CCOc1cc(/C=N/NC(=O)c2nnn(-c3nonc3N)c2C)ccc1OCc1ccc(F)cc1	none
N#Cc1c2c(c(Nc3ccc(O)cc3)n3c1nc1ccccc13)CCC2	D2 PAM-2 68, D2 ag-2 inconclusive
Cc1cc(NC(=O)c2cc(-c3ccccc3Cl)nc3ccccc23)no1	D2 PAM-1 32.0
Cc1c2ccccc2nc2c(F)c(NC(C)C)c(F)c(F)c12	D2 ag-1 44.8
COc1ccc(OC)c(CN2CCN(c3ccccc3OC)CC2)c1	none
O=C(NCCN1CCCCC1)c1cc(Cl)ccc1Cl	none
CSCCC(NC(=O)COc1ccccc1)C(=O)NCCOc1ccc(C)cc1 (configuration not stated)	none
O=C(NCCc1ccccc1)C1CC(=O)N(C2CCCC2)C1 (configuration not stated)	none
COc1cccc(C(=O)NCC(=O)N/N=C/c2cccc(OC(=O)c3ccc([N+](=O)[O-])cc3)c2)c1	none (no result: D2 PAM-1, D2 antag, D2 ag-1)
CCOC(=O)C1=C(C)NC2=C(C(=O)CCC2)C1c1coc2ccccc2c1=O (configuration not stated)	none
Cc1nc(SCC(=O)NCc2ccco2)c2c3c(sc2n1)CCCC3	D2 antag 36
CC1Cc2ccccc2N1C(=O)COC(=O)c1ccc([N+](=O)[O-])o1 (configuration not stated)	D2 PAM-2 58.0 (no result: D2 PAM-1, D2 antag, D2 ag-1)
CCCSc1nc(-c2ccc(OC)cc2)cc(-c2ccccc2OC)c1C#N	none (no result: D2 antag, D2 PAM-2, D2 ag-2)
Cc1ccc(-c2cn3c4c(=O)n(C)c(=O)n(C)c4nc3n2-c2cccc(Cl)c2)cc1	none (no result: D2 antag, D2 PAM-2, D2 ag-2)
CCCN1CCC(=O)N([C@H](COc2ccccc2)Cc2ccccc2)CC1	D2 antag 39
CCOc1ccc(C(=O)n2cc(C(=O)OC)c3ccccc32)cc1	none
COc1ccccc1CNC(=O)CCC(=O)N1CC(C)Sc2ccccc21 (configuration not stated)	D2 antag 32
CC1CC(C)CN(CCCNC(=O)c2ccc3c(c2)NC(=O)C(N2CCCCC2)S3)C1 (configuration not stated)	D2 antag 87.7
COc1ccc2ccccc2c1/C=N/NC(=O)c1nnn(-c2nonc2N)c1C(C)C	D2 antag 34.7
COc1ccc(CC(=O)Nc2ccc(S(=O)(=O)Nc3cc(C)nc(C)n3)cc2)cc1OC	none (no result: D2 PAM-1, D2 antag, D2 ag-1)
COc1ccc(S(=O)(=O)N2CCC(C(=O)Oc3cccc(C)c3)CC2)cc1OC	none
Cc1ccc(N=Cc2sc(O)c3ccccc23)cc1	D2 ag-1 65
c1cc2c3c(cccc3c1)NC(c1ccc3c(c1)OCO3)N2	D2 ag-2 44
O=[N+]([O-])c1cc(-c2nc(-c3ccncc3)no2)ccc1Cl	none
CS(=O)(=O)c1nc(-c2ccc(Br)cc2)cc(-c2ccccc2)c1C#N	D2 antag 41.0
C=CCNC(=S)NCc1ccccc1	none
COc1ccc(-n2cc(-c3ccc4c(c3)OCO4)n(CC(=O)Nc3cccc(C)c3)c2=O)cc1	none (no result: D2 antag, D2 PAM-2, D2 ag-2)
CC1CN(c2c3c(nc4ncnn24)CCCC3)CC(C)O1 (configuration not stated)	D2 PAM-1 32
COc1ccccc1N1CCN(C2CCN(C(=O)c3cc(OC)c(OC)c(OC)c3)CC2)CC1	none
COc1cc(OC)c(NC(=O)COCc2cc(-c3cccs3)on2)cc1Cl	none (no result: D2 antag, D2 PAM-2, D2 ag-2)
O=C(NC1CCCCC1)c1cccc2c1C(=O)c1ccc(N3CCCC3)cc1S2(=O)=O	none (no result: D2 PAM-1, D2 antag, D2 ag-1)
CCCCN(CC)CCNC(=O)Cn1c(=O)c2cccn2c2cccnc21	none (no result: D2 antag, D2 PAM-2, D2 ag-2)
Cc1cccc(N(CC(=O)NC2CCCC2)C(=O)CS(=O)CC(=O)Nc2ccc3c(c2)OCO3)c1 (configuration not stated)	D2 antag 32
C/C(=N\NC(=O)CSCc1ccc([N+](=O)[O-])cc1)c1ccccc1O	D2 antag 77
COc1ccc(-n2c(=S)[nH]c3c(sc(=S)n3-c3ccccc3)c2=O)c(OC)c1	D2 PAM-1 37
Cc1ccc(C(=O)c2cn(Cc3ccccc3C)c3nc(C)ccc3c2=O)cc1	none (no result: D2 antag, D2 PAM-2, D2 ag-2)
Cc1cc(=O)oc2c3c(cc(OCC(=O)NCc4ccco4)c12)OC(C)(C)CC3	none
